# Numbering of substitutions follows the chain as printed.
# Legend:
# Experiment in all cases: PBM; 200 nM protein, PBS
# Conditions in all cases: dsDNA, one strand shown
# HOXB4 [1] = molecular target: HOXB4 (Homo sapiens, UniProt P17483 148-234)
# VENTX [2] = molecular target: T1, VENTX (Homo sapiens, UniProt O95231 78-163, R121Q)
# T1 sequence: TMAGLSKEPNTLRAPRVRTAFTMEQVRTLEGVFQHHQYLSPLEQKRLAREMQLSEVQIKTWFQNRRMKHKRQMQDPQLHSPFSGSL
# HOXB9 [3] = molecular target: HOXB9 (Homo sapiens, UniProt P17482 171-250, T197M)
# SIX6 [4] = molecular target: T2, SIX6 (Homo sapiens, UniProt O95475 114-200, L167I)
# T2 sequence: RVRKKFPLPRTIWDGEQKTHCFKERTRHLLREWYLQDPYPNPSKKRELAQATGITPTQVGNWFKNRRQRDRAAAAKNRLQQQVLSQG
# VENTX [5] = molecular target: T3, VENTX (Homo sapiens, UniProt O95231 78-163)
# T3 sequence: T1 sequence with Q44R
# SIX6 [6] = molecular target: T4, SIX6 (Homo sapiens, UniProt O95475 114-200, L143V)
# T4 sequence: T2 sequence with L30V, I54L
# HOXA7 [7] = molecular target: HOXA7 (Homo sapiens, UniProt P31268 116-202)
# ALX4 [8] = molecular target: ALX4 (Homo sapiens, UniProt Q9H161 200-286)
# PAX4 [9] = molecular target: T5, PAX4 (Homo sapiens, UniProt O43316 9-242, R200K)
# T5 sequence: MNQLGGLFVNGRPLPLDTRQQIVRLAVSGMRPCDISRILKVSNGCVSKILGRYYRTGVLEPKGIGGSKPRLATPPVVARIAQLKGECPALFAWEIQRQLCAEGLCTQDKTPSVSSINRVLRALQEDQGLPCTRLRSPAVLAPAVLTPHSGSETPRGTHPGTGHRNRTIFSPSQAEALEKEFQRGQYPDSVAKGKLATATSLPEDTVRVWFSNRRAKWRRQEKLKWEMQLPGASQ
# SIX6 [10] = molecular target: T6, SIX6 (Homo sapiens, UniProt O95475 114-200, H141N)
# T6 sequence: T2 sequence with H28N, I54L
# SIX6 [11] = molecular target: T7, SIX6 (Homo sapiens, UniProt O95475 114-200, T165P)
# T7 sequence: T2 sequence with T52P, I54L
# VENTX [12] = molecular target: T8, VENTX (Homo sapiens, UniProt O95231 78-163, Y115F)
# T8 sequence: T1 sequence with Y38F, Q44R
# PAX4 [13] = molecular target: T9, PAX4 (Homo sapiens, UniProt O43316 9-242)
# T9 sequence: T5 sequence with K192R
# SIX6 [14] = molecular target: T10, SIX6 (Homo sapiens, UniProt O95475 114-200, L167M)
# T10 sequence: T2 sequence with I54M
# SIX6 [15] = molecular target: T11, SIX6 (Homo sapiens, UniProt O95475 114-200, L143M)
# T11 sequence: T2 sequence with L30M, I54L
# SIX6 [16] = molecular target: T12, SIX6 (Homo sapiens, UniProt O95475 114-200, L143I)
# T12 sequence: T2 sequence with L30I, I54L
# ALX4 [17] = molecular target: ALX4 (Homo sapiens, UniProt Q9H161 200-286, Q225E)
# SIX6 [18] = molecular target: T13, SIX6 (Homo sapiens, UniProt O95475 114-200, T165G)
# T13 sequence: T2 sequence with T52G, I54L
# HOXB9 [19] = molecular target: HOXB9 (Homo sapiens, UniProt P17482 171-250)
# SIX6 [20] = molecular target: T14, SIX6 (Homo sapiens, UniProt O95475 114-200, T139Q)
# T14 sequence: T2 sequence with T26Q, I54L
# HOXB4 [21] = molecular target: HOXB4 (Homo sapiens, UniProt P17483 148-234, V174I)
# SIX6 [22] = molecular target: T15, SIX6 (Homo sapiens, UniProt O95475 114-200, T165A)
# T15 sequence: T2 sequence with T52A, I54L
# PAX4 [23] = molecular target: T16, PAX4 (Homo sapiens, UniProt O43316 9-242, R200Q)
# T16 sequence: T5 sequence with K192Q
# PAX4 [24] = molecular target: T17, PAX4 (Homo sapiens, UniProt O43316 9-242, F177V)
# T17 sequence: T5 sequence with F169V, K192R
# SIX6 [25] = molecular target: T18, SIX6 (Homo sapiens, UniProt O95475 114-200, L167V)
# T18 sequence: T2 sequence with I54V
# PAX4 [26] = molecular target: T19, PAX4 (Homo sapiens, UniProt O43316 9-242, F177Y)
# T19 sequence: T5 sequence with F169Y, K192R
# PROP1 [27] = molecular target: PROP1 (Homo sapiens, UniProt O75360 56-141)
# SIX6 [28] = molecular target: T20, SIX6 (Homo sapiens, UniProt O95475 114-200)
# T20 sequence: T2 sequence with I54L
# PROP1 [29] = molecular target: PROP1 (Homo sapiens, UniProt O75360 56-141, R99H)
# SIX6 [30] = molecular target: T21, SIX6 (Homo sapiens, UniProt O95475 114-200, T165I)
# T21 sequence: T2 sequence with T52I, I54L
# HOXB9 [31] = molecular target: HOXB9 (Homo sapiens, UniProt P17482 171-250, R186Q)
# PROP1 [32] = molecular target: PROP1 (Homo sapiens, UniProt O75360 56-141, F88S)
# PAX4 [33] = molecular target: T22, PAX4 (Homo sapiens, UniProt O43316 9-242, R227W)
# T22 sequence: T5 sequence with K192R, R219W
# HOXA7 [34] = molecular target: HOXA7 (Homo sapiens, UniProt P31268 116-202, W177C)
# Chain of HOXA7 (Homo sapiens, UniProt P31268 116-202, W177C) (P31268 116-202 W177C): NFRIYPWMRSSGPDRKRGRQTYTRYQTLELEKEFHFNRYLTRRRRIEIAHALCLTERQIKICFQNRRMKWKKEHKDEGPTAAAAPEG
# Chain of HOXB4 (Homo sapiens, UniProt P17483 148-234, V174I) (P17483 148-234 V174I): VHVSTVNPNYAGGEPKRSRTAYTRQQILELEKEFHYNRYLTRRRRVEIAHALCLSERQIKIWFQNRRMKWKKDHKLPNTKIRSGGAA
# Chain of ALX4 (Homo sapiens, UniProt Q9H161 200-286, Q225E) (Q9H161 200-286 Q225E): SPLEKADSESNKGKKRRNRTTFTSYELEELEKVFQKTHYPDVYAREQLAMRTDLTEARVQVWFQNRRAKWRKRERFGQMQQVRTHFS
# Chain of HOXB9 (Homo sapiens, UniProt P17482 171-250, R186Q) (P17482 171-250 R186Q): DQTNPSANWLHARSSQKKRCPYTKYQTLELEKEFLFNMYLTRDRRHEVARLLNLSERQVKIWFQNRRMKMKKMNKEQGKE
# Chain of HOXA7 (Homo sapiens, UniProt P31268 116-202) (P31268 116-202): as the sequence (P31268 116-202 W177C) above, with C62W counted along it
# Chain of PROP1 (Homo sapiens, UniProt O75360 56-141) (O75360 56-141): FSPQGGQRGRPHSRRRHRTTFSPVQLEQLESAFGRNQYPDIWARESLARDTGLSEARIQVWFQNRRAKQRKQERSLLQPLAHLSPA
# Chain of HOXB9 (Homo sapiens, UniProt P17482 171-250, T197M) (P17482 171-250 T197M): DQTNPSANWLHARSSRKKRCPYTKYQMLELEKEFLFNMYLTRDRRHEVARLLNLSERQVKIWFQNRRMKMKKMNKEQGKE
# Chain of HOXB9 (Homo sapiens, UniProt P17482 171-250) (P17482 171-250): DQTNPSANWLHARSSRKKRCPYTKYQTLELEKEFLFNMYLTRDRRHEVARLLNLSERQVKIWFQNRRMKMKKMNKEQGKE
# Chain of HOXB4 (Homo sapiens, UniProt P17483 148-234) (P17483 148-234): as the sequence (P17483 148-234 V174I) above, with I27V counted along it
# Chain of PROP1 (Homo sapiens, UniProt O75360 56-141, R99H) (O75360 56-141 R99H): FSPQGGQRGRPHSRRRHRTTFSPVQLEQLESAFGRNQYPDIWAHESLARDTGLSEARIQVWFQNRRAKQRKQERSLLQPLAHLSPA
# Chain of ALX4 (Homo sapiens, UniProt Q9H161 200-286) (Q9H161 200-286): as the sequence (Q9H161 200-286 Q225E) above, with E26Q counted along it
# Chain of PROP1 (Homo sapiens, UniProt O75360 56-141, F88S) (O75360 56-141 F88S): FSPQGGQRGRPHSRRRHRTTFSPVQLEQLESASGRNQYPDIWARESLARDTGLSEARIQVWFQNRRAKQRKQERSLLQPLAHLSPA
sequence,measurement,setting,value
CGTCCCGC,binding signal,HOXB4 [1],"7.48 upbm affinity estimate (log intensity, higher = more binding, comparable within an allelic series)"
same,binding signal,VENTX [2],"7.82 upbm affinity estimate (log intensity, higher = more binding, comparable within an allelic series)"
same,binding signal,HOXB9 [3],"8.41 upbm affinity estimate (log intensity, higher = more binding, comparable within an allelic series)"
same,binding signal,SIX6 [4],"8.81 upbm affinity estimate (log intensity, higher = more binding, comparable within an allelic series)"
same,binding signal,VENTX [5],"7.89 upbm affinity estimate (log intensity, higher = more binding, comparable within an allelic series)"
same,binding signal,SIX6 [6],"8.68 upbm affinity estimate (log intensity, higher = more binding, comparable within an allelic series)"
same,binding signal,HOXA7 [7],"8.5 upbm affinity estimate (log intensity, higher = more binding, comparable within an allelic series)"
same,binding signal,ALX4 [8],"8 upbm affinity estimate (log intensity, higher = more binding, comparable within an allelic series)"
same,binding signal,PAX4 [9],"9.13 upbm affinity estimate (log intensity, higher = more binding, comparable within an allelic series)"
same,binding signal,SIX6 [10],"8.86 upbm affinity estimate (log intensity, higher = more binding, comparable within an allelic series)"
same,binding signal,SIX6 [11],"8.88 upbm affinity estimate (log intensity, higher = more binding, comparable within an allelic series)"
same,binding signal,VENTX [12],"7.87 upbm affinity estimate (log intensity, higher = more binding, comparable within an allelic series)"
same,binding signal,PAX4 [13],"9.17 upbm affinity estimate (log intensity, higher = more binding, comparable within an allelic series)"
same,binding signal,SIX6 [14],"8.79 upbm affinity estimate (log intensity, higher = more binding, comparable within an allelic series)"
same,binding signal,SIX6 [15],"8.75 upbm affinity estimate (log intensity, higher = more binding, comparable within an allelic series)"
same,binding signal,SIX6 [16],"8.79 upbm affinity estimate (log intensity, higher = more binding, comparable within an allelic series)"
same,binding signal,ALX4 [17],"8.06 upbm affinity estimate (log intensity, higher = more binding, comparable within an allelic series)"
same,binding signal,SIX6 [18],"8.8 upbm affinity estimate (log intensity, higher = more binding, comparable within an allelic series)"
same,binding signal,HOXB9 [19],"8.35 upbm affinity estimate (log intensity, higher = more binding, comparable within an allelic series)"
same,binding signal,SIX6 [20],"8.84 upbm affinity estimate (log intensity, higher = more binding, comparable within an allelic series)"
same,binding signal,HOXB4 [21],"7.45 upbm affinity estimate (log intensity, higher = more binding, comparable within an allelic series)"
same,binding signal,SIX6 [22],"8.8 upbm affinity estimate (log intensity, higher = more binding, comparable within an allelic series)"
same,binding signal,PAX4 [23],"9.15 upbm affinity estimate (log intensity, higher = more binding, comparable within an allelic series)"
same,binding signal,PAX4 [24],"9.15 upbm affinity estimate (log intensity, higher = more binding, comparable within an allelic series)"
same,binding signal,SIX6 [25],"8.87 upbm affinity estimate (log intensity, higher = more binding, comparable within an allelic series)"
same,binding signal,PAX4 [26],"9.19 upbm affinity estimate (log intensity, higher = more binding, comparable within an allelic series)"
same,binding signal,PROP1 [27],"6.64 upbm affinity estimate (log intensity, higher = more binding, comparable within an allelic series)"
same,binding signal,SIX6 [28],"8.76 upbm affinity estimate (log intensity, higher = more binding, comparable within an allelic series)"
same,binding signal,PROP1 [29],"6.65 upbm affinity estimate (log intensity, higher = more binding, comparable within an allelic series)"
same,binding signal,SIX6 [30],"8.78 upbm affinity estimate (log intensity, higher = more binding, comparable within an allelic series)"
same,binding signal,HOXB9 [31],"8.38 upbm affinity estimate (log intensity, higher = more binding, comparable within an allelic series)"
same,binding signal,PROP1 [32],"6.67 upbm affinity estimate (log intensity, higher = more binding, comparable within an allelic series)"
same,binding signal,PAX4 [33],"9.22 upbm affinity estimate (log intensity, higher = more binding, comparable within an allelic series)"
same,binding signal,HOXA7 [34],"8.32 upbm affinity estimate (log intensity, higher = more binding, comparable within an allelic series)"

# Reference: article PMC11006913
